Assay results taken from the supplement of paper PMC10849652.
About 7,900 targets were measured; listed, in parts, are those with a hit and a random draw of the rest. About 0.6% of all pairs of compound and target were hits. A number with no mark means an inactive call.

What was measured:
Experiment in all cases: log2 fold change, soluble protein after heating vs DMSO (PISA); higher = thermal stabilisation; K562 cells, 10 uM, 30 min; active = over 0.2 and 3.5 SD of the protein, either way, in both replicates (recomputed)
[1] = compound: COC1=CC=C(C=C1)CN2C=CC3=C2C=C(C=C3)C(=O)NO
In short: (§1)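 Values are thermal stability changes relative to control samples and are taken from duplicates. They are stated as log2 fold changes. Before quantification by TMTpro 16plex LC-MS/MS with equalised channel sums, K562 cells at 2×10^6 cells/mL were treated with 10 μM compound for 30 min, heated in aliquots for 3 min across 48°C-58°C, pooled, extracted in PBS with 0.5% NP-40 at 4°C, and centrifuged at 21,000xg for 90 min to give the soluble supernatant.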

[2] = compound: CON(C)C(=O)N1N=C(c2cc(F)ccc2F)S[C@@]1(CCCN)c1ccccc1 [filanesib]
In short: as §1

[3] = compound: CO[C@H]1C[C@@H]2CC[C@@H](C)[C@@](O)(O2)C(=O)C(=O)N2CCCC[C@H]2C(=O)O[C@H]([C@H](C)C[C@@H]2CC[C@H](n3cnnn3)[C@H](OC)C2)CC(=O)[C@H](C)/C=C(\C)[C@@H](O)[C@@H](OC)C(=O)[C@H](C)C[C@H](C)/C=C/C=C/C=C/1C [zotarolimus]
In short: as §1

[4] = compound: COc1cc(C(=O)O)ccc1NC(=O)[C@@H]1N[C@@H](CC(C)(C)C)[C@](C#N)(c2ccc(Cl)cc2F)[C@H]1c1cccc(Cl)c1F [idasanutlin]
In short: as §1

[5] = compound: COc1cc(Nc2ncc3c(n2)-c2ccc(Cl)cc2C(c2c(F)cccc2OC)=NC3)ccc1C(=O)O [alisertib]
In short: as §1

[6] = compound: COc1cc2nc(-c3cc(F)ccc3O)nc(N[C@@H]3CNC[C@H]3C(C)(C)O)c2cc1OC
In short: as §1

[7] = compound: COc1cc2ncnc(Nc3ccc(F)c(Cl)c3)c2cc1OCCCN1CCOCC1 [gefitinib]
In short: as §1

[8] = compound: COc1cccc2cc(-c3nc([C@H]4CC[C@H](C(=O)O)CC4)n4ncnc(N)c34)[nH]c12
In short: as §1

[9] = compound: CS(=O)(=O)CCNCc1ccc(-c2ccc3ncnc(Nc4ccc(OCc5cccc(F)c5)c(Cl)c4)c3c2)o1 [lapatinib]
In short: as §1

[10] = compound: CS(=O)(=O)N1CCN(Cc2cc3nc(-c4cccc5[nH]ncc45)nc(N4CCOCC4)c3s2)CC1 [pictilisib]
In short: as §1

UniProt Q9Y6D6, sequence (Q9Y6D6 whole entry, looked up): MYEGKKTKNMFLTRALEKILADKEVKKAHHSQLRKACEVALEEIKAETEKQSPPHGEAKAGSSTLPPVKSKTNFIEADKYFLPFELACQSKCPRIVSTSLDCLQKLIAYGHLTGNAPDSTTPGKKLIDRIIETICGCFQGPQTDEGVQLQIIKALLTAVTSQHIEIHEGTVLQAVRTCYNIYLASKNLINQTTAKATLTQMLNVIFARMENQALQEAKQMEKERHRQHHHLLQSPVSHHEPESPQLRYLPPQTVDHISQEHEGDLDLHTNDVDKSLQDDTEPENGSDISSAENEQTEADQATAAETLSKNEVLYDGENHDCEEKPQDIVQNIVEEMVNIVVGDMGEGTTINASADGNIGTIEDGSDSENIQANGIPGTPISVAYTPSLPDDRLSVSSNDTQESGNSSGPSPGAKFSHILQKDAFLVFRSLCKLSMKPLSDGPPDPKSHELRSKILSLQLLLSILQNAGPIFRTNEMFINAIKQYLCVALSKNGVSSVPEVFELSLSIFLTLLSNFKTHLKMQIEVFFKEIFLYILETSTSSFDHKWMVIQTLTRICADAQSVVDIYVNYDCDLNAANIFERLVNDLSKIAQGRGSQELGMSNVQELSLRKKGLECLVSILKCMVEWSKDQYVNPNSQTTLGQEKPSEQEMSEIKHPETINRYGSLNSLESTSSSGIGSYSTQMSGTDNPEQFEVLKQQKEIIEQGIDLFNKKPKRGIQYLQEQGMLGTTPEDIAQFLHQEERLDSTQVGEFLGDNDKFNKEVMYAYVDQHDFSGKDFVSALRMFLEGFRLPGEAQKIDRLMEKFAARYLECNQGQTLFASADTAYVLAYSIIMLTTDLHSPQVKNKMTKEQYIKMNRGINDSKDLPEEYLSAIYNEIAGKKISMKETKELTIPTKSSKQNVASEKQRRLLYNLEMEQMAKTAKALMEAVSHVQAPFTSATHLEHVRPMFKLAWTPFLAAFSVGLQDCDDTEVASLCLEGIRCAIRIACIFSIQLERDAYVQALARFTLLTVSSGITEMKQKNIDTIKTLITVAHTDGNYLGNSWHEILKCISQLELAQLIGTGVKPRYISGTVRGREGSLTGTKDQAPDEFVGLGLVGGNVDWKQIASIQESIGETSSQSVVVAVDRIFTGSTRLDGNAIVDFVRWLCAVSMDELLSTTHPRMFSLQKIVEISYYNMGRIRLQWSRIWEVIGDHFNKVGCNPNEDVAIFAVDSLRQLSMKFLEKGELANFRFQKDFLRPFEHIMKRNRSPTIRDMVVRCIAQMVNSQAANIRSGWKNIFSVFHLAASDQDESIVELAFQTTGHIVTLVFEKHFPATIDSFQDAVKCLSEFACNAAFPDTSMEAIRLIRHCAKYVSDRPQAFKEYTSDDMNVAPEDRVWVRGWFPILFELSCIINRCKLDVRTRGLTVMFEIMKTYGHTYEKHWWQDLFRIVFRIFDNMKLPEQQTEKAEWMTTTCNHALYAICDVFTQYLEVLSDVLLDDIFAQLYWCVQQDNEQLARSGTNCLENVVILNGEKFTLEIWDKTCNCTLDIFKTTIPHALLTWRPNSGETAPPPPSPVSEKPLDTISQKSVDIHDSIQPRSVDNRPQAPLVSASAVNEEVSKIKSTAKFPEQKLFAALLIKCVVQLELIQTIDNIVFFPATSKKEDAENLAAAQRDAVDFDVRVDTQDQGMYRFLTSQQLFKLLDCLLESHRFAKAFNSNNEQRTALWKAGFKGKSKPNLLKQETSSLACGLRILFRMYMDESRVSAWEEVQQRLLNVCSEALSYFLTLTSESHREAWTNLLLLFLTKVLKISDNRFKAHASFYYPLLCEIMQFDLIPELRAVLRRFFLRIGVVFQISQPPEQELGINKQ
UniProt Q9NSY1, sequence (Q9NSY1 whole entry, looked up): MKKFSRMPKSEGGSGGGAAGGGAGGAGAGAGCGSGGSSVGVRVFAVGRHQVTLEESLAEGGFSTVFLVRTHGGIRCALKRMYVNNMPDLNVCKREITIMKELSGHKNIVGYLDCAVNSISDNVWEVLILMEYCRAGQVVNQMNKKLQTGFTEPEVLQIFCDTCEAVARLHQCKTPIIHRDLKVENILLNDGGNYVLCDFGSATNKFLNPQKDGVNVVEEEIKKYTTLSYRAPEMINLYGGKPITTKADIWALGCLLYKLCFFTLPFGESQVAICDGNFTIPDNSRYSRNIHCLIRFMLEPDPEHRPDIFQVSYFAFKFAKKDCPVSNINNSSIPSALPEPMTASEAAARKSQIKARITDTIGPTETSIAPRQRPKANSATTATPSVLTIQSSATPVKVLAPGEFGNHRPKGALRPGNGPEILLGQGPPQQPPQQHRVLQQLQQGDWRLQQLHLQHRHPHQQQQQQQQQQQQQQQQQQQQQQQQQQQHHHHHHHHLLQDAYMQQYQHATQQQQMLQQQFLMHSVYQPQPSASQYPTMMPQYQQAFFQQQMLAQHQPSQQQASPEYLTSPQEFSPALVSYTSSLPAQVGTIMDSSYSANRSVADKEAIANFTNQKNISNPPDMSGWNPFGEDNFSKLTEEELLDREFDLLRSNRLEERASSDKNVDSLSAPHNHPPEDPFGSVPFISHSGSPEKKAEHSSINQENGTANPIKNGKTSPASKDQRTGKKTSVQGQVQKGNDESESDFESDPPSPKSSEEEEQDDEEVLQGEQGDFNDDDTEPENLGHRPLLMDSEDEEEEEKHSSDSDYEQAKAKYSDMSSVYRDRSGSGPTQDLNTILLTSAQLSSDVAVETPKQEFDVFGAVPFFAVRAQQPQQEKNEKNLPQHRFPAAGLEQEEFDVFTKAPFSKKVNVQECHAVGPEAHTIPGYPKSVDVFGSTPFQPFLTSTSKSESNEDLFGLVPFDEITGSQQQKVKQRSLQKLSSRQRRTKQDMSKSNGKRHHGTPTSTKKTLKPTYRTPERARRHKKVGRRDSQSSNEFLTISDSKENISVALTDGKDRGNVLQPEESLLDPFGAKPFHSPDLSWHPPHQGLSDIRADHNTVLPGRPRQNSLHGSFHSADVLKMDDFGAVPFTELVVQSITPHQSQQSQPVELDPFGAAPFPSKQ
UniProt P63010, sequence (P63010 whole entry, looked up): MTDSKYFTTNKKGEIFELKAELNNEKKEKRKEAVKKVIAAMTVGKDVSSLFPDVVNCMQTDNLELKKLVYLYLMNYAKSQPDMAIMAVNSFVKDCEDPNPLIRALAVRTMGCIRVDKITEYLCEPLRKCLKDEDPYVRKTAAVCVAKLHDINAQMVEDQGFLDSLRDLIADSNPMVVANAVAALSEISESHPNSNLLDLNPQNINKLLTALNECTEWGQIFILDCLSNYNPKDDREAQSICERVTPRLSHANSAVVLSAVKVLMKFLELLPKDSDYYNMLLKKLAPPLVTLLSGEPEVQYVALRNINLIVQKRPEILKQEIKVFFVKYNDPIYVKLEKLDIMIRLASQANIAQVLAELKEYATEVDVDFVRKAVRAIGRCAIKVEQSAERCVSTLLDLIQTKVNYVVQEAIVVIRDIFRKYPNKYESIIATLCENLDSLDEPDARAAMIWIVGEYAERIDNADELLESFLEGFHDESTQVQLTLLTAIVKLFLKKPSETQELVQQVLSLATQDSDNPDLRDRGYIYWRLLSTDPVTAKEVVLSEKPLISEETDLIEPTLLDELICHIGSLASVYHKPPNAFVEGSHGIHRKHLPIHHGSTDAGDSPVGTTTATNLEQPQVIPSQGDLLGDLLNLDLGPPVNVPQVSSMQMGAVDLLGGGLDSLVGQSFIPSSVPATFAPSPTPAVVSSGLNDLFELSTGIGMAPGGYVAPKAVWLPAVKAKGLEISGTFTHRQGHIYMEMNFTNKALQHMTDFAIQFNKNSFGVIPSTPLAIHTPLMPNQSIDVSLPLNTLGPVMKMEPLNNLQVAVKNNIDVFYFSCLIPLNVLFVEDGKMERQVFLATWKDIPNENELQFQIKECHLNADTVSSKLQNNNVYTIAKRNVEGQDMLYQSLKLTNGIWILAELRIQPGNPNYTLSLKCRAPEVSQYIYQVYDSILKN
UniProt P24666, sequence (P24666 whole entry, looked up): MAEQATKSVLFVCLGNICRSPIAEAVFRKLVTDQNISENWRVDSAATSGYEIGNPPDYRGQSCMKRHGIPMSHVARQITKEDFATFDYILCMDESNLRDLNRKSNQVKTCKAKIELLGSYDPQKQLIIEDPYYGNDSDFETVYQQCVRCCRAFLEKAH
UniProt P49748, sequence (P49748 whole entry, looked up): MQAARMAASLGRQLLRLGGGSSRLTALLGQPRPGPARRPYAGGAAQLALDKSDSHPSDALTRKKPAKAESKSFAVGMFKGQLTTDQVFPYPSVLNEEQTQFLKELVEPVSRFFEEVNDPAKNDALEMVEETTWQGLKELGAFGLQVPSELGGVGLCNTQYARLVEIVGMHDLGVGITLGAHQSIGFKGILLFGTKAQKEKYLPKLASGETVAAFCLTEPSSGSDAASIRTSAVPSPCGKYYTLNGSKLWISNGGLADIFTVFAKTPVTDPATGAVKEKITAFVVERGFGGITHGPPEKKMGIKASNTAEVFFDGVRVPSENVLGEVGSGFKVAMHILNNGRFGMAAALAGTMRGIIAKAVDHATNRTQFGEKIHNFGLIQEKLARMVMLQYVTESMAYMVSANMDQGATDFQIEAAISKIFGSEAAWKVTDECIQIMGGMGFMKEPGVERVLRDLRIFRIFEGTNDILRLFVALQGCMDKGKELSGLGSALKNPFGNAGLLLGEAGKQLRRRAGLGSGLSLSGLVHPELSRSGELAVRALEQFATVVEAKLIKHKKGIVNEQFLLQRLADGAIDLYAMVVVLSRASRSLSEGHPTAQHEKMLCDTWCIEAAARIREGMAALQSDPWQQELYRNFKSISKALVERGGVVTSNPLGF
UniProt P02749, sequence (P02749 whole entry, looked up): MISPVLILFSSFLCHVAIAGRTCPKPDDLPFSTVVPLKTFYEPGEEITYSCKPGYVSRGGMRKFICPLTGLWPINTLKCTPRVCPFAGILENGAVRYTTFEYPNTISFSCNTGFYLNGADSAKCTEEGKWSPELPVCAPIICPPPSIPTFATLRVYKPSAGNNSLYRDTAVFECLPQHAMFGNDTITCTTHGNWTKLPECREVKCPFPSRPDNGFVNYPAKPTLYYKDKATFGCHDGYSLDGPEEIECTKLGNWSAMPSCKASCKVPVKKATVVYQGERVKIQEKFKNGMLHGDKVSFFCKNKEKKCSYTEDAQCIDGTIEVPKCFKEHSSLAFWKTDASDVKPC

Target | log2 fold change [1] | log2 fold change [2] | log2 fold change [3] | log2 fold change [4] | log2 fold change [5] | log2 fold change [6] | log2 fold change [7] | log2 fold change [8] | log2 fold change [9] | log2 fold change [10]
ARPP19 (UniProt P56211) | 0.294 (active) | 0.033 | -0.016 | 0.002 | -0.061 | -0.184 | -0.007 | 0.075 | -0.01 | -0.073
BMP2K (UniProt Q9NSY1) | 0.032 | -0.019 | 0.029 | -0.092 | 0 | 0.055 | 0.024 | 0.111 | 0.01 | 0.102
ACSM3 (UniProt Q53FZ2) | 0.134 | -0.056 | 0.009 | -0.017 | -0.033 | 0.101 | -0.034 | 0.028 | -0.025 | 0.198
ABITRAM (UniProt Q9NX38) | 0.06 | 0.036 | 0.041 | 0.022 | 0.101 | 0.006 | 0.111 | 0.139 | 0.021 | 0.053
APOH (UniProt P02749) | 0.03 | -0.156 | -0.696 | 1.05 (active) | 0.151 | -0.059 | -0.307 | 0.529 | -0.197 | -0.537
ARFGEF1 (UniProt Q9Y6D6) | 0.043 | 0.014 | 0.111 | -0.092 | -0.075 | 0.246 (active) | 0.06 | 0.016 | 0.116 | 0.006
ATAD3A isoform 2 (UniProt Q9NVI7) | -0.029 | -0.005 | -0.053 | 0.073 | -0.006 | -0.116 | -0.199 | 0.001 | -0.029 | -0.185
APOB (UniProt P04114) | 0.034 | -0.86 (active) | -0.013 | -0.039 | 0 | -0.384 | -0.129 | 0.164 | -0.352 | 0.078
AURKA (UniProt O14965) | 0.021 | 0.009 | -0.021 | -0.095 | 1.36 (active) | 0.048 | -0.03 | 0.01 | 0.025 | 0.055
AFDN isoform 5 (UniProt P55196) | 0.131 | 0.014 | 0.013 | -0.06 | 0 | 0.034 | -0.017 | -0.009 | -0.026 | -0.009
AGPAT1 (UniProt Q99943) | -0.004 | 0.001 | -0.048 | -0.059 | -0.081 | 0.176 | 0.028 | 0.021 | 0.074 | 0.017
ADD2 (UniProt P35612) | 0.047 | 0.015 | -0.011 | 0.009 | -0.081 | 0.065 | 0.003 | 0.02 | -0.026 | 0.009
ATP13A3 (UniProt Q9H7F0) | -0.034 | 0.054 | -0.158 | -0.027 | -0.098 | -0.078 | -0.02 | -0.038 | 0.005 | 0.104
ACADM isoform 2 (UniProt P11310) | 0.039 | -0.036 | 0.014 | -0.039 | -0.055 | 0.039 | 0.017 | 0.046 | 0.001 | 0.029
ARF4 (UniProt P18085) | 0.007 | -0.061 | 0.006 | -0.153 | -0.023 | 0.17 | -0.005 | 0.019 | 0.037 | 0.035
ACADVL isoform 3 (UniProt P49748) | 0 | -0.069 | 0.019 | -0.04 | -0.031 | -0.089 | -0.019 | 0.025 | -0.12 | 0.093

Target | log2 fold change [1] | log2 fold change [2] | log2 fold change [3] | log2 fold change [4] | log2 fold change [5] | log2 fold change [6] | log2 fold change [7] | log2 fold change [8] | log2 fold change [9] | log2 fold change [10]
BRD8 (UniProt Q9H0E9) | -0.013 | 0.064 | -0.029 | 0.08 | -0.061 | -0.032 | 0.005 | 0.017 | -0.009 | 0.103
ACP1 isoform 2 (UniProt P24666) | 0.029 | 0.095 | 0.009 | 0.028 | 0.094 | 0.036 | 0.045 | -0.077 | 0.014 | 0.055
ABCA3 (UniProt Q99758) | -0.044 | 0.062 | 0.03 | -0.021 |  | 0.147 |  |  | -0.084 | 0.01
AHCYL1 (UniProt O43865) | 0.015 | -0.05 | -0.017 | -0.056 | -0.087 | 0.046 | 0.029 | 0.093 | 0.014 | 0.126
BUB1B isoform 3 (UniProt O60566) | 0.038 | 0.103 | 0.014 | -0.014 | 0.005 | 0.001 | 0.032 | -0.098 | 0.006 | 0.065
ATR (UniProt Q13535) | -0.267 (active) | 0.019 | 0.057 | -0.067 | -0.05 | 0.031 | 0.019 | 0 | 0.039 | 0.112
APAF1 (UniProt O14727) | -0.023 | -0.066 | -0.03 | -0.068 | 0.08 | 0.279 | -0.163 | 0.09 | 0.369 | -0.04
BRIP1 (UniProt Q9BX63) | 0.072 | 0.098 | 0.061 | -0.14 |  | 0.126 | 0.047 |  | 0.003 | 0.067
AP2B1 isoform 2 (UniProt P63010) | 0.08 | 0.022 | 0.036 | -0.019 | -0.062 | 0.012 | 0.01 | 0.01 | 0.049 | 0.015
BAP1 (UniProt Q92560) | 0.032 | 0.111 | 0.046 | 0.164 | -0.112 | -0.006 | -0.055 | -0.024 | 0.119 | 0.062
AKAP8L (UniProt Q9ULX6) | 0.032 | 0.064 | 0.097 | 0.205 | 0.041 | -0.212 | 0.008 | 0.001 | 0.034 | 0.019
BCLAF1 (UniProt Q9NYF8) | -0.107 | 0.103 | 0.068 | 0.127 | 0.074 | -0.215 | 0.01 | 0.033 | 0.101 | -0.109
ADK (UniProt P55263) | -0.009 | -0.013 | -0.014 | -0.083 | -0.037 | 0.015 | 0.199 | 0.007 | 0.21 | 0.167
ADAM15 (UniProt Q13444) | -0.159 | 0.065 | -0.206 | -0.083 |  | 0.078 | -0.029 |  | 0 | -0.045
BRD8 isoform 2 (UniProt Q9H0E9) | -0.201 | 0.042 | 0.027 | -0.027 |  | -0.113 |  |  | 0.019 | 0.06
